Potency data for 78 compounds are collected here from PubChem BioAssay AID360 (National Center for Advancing Translational Sciences (NCATS), 2006).

The whole screen tested about 48,000 compounds, of which about 550 (1.1%) were called active. About 4% were inconclusive and are not listed. No stated cut-off is given here; in the data, active means potency below about 15 µM; inconclusive means mostly about 16 µM to 33 µM; inactive means weaker than that. Many of the other results were omitted from the sample, so actives are more common in it than they were.
Potency means the concentration at half of the fitted maximal effect.

Lysosomal acid glucosylceramidase (Homo sapiens), sequence (P04062 whole entry, looked up): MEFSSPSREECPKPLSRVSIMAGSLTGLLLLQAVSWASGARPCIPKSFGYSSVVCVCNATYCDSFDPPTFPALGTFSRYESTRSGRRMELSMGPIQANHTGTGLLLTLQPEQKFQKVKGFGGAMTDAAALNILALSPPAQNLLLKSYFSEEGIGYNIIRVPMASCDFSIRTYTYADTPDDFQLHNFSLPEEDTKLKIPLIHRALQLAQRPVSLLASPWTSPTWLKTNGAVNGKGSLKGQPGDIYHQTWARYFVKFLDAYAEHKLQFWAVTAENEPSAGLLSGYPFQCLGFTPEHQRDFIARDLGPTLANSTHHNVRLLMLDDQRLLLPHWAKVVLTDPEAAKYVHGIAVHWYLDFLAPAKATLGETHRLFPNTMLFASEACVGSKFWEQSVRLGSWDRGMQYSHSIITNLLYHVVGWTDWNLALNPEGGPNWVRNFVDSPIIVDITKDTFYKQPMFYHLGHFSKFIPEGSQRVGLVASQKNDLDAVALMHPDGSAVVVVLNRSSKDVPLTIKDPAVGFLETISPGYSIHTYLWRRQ

In this assay the target is Lysosomal acid glucosylceramidase (Homo sapiens) (UniProt P04062). Put plainly: Glucocerebrosidase.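 Further: the screen sought inhibitors.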 The note with it: purified enzyme, resorufin glucoside fluorescence (screen aimed at inhibitors), 20 min. A digest of the protocol:
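Normal human glucocerebrosidase (0.2 nM final) was assayed with resorufin β-D-glucopyranoside (30 uM final) in 50mM citric acid/KH2PO4, 10mM sodium taurocholate, 0.01% tween-20, pH 5.9. Compounds were titrated; fluorescence (Ex 548, Em 600) read after 20 min at RT.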
Regarding `O=C(C1=C(O)C(=O)N(Cc2ccccc2)C1c1cccnc1)c1ccco1` (stereo not drawn), the Potency is > 76.9 µM (inactive).
As to `CCOc1ccc(NC(=O)N2CC=C(n3c(=O)[nH]c4ccccc43)CC2)cc1`, the Potency is > 76.9 µM (inactive).
`CCN1C(=O)/C(=C\N2CCN(c3cccc(Cl)c3)CC2)SC1=S`: the Potency was 7.83 µM (active).
For `Cn1c(CN2CCOCC2)nc2cc(NC(=O)c3ccc(Cl)cc3)ccc21` the value was 52.2 µM (inactive); for `CCOc1cc(C2C(C(=O)OC)=CN(C3CCCC3)C=C2C(=O)OC)cc(Br)c1O`, 6.06 µM (active); for `Cc1noc(C)c1COC(=O)Cn1c(C)nc2ccccc21`, > 76.9 µM (inactive).
With `COc1ccc(C(c2nnnn2Cc2cccs2)N2CCN(c3ccccc3)CC2)cc1OC` (stereo not drawn), the Potency is > 76.9 µM (inactive).
The result for `COc1ccc(OC)c(NC(=O)CSc2nc3cccnc3n2C)c1` reads > 76.9 µM (inactive).
The result for `O=C(NCc1ccc(Cl)cc1)c1cc2c(nc3sccn32)s1` reads 8.26 µM (active); that for `CCCCC(=O)Nc1ccc2c(c1)OCCO2`, > 76.9 µM (inactive); that for `COc1ccc(C2N=C(N)N=C(N)N2c2ccccc2)cc1OC` (stereo not drawn), > 76.9 µM (inactive).
With `COC(=O)Cn1cc(C(=O)c2cccs2)c2ccccc21`, the Potency was > 76.9 µM (inactive).
`Cc1cc(N2CCCC2)n2nc(C)c(-c3ccccc3)c2n1`: the Potency was 7.9 µM (active).
`O=S(=O)(c1cccc(S(=O)(=O)N2CCC(n3nnc4ccccc43)CC2)c1)N1CCCCC1`: the Potency was 10.5 µM (active).
For `Cc1ccccc1-c1nnn(CC(=O)c2ccc(S(=O)(=O)N3CCCC3)cc2)n1` the value was > 76.9 µM (inactive); for `COC(=O)c1cc(NC(=O)CN2CCC(C(N)=O)(N3CCCCC3)CC2)cc(C(=O)OC)c1`, > 76.9 µM (inactive); for `C=CCn1c(SCc2cc(C(=O)OC)c(C)o2)nnc1-c1ccncc1`, > 76.9 µM (inactive).
For `c1ccc(-c2cc(-c3nnc4sc(-c5ccccn5)nn34)[nH]n2)cc1`, the Potency is > 76.9 µM (inactive).
Consider `COc1ccccc1OCCC(=O)OCC(=O)NC(=O)NC(C)(C)C`, for which the Potency was > 76.9 µM (inactive).
In the case of `Cc1ccc(-n2c(N)c(C(=O)N3CCOCC3)sc2=S)c(C)c1`, the Potency is > 76.9 µM (inactive).
For `CSc1cccc(NC(=O)C2CCCN2S(=O)(=O)c2ccc3c(c2)CCC(=O)N3)c1` (stereo not drawn) the value was 10.1 µM (active).
For the compound `CN1CCC2(CC1)NC(=O)NC2=O`, the Potency was > 76.9 µM (inactive).
For `CCN(CC)CCN1C(=O)C(=O)/C(=C(/O)c2ccc(OC)c(OC)c2)C1c1ccccn1` (stereo not drawn) the value was > 76.9 µM (inactive).
As to `Cc1ccc(S(=O)(=O)NCc2csc(C)n2)c(C)c1`, the Potency is > 76.9 µM (inactive).
The result for `O=C(CSc1nnc(-c2ccccc2)o1)N1CCOCC1` reads > 76.9 µM (inactive); that for `CC(=O)N1CCC(C(=O)Nc2nc(-c3ccccc3)ns2)CC1`, 7.19 µM (active); that for `Cc1nc(NC(CC(C)C)C(=O)O)c2nc(C)oc2n1` (stereo not drawn), > 76.9 µM (inactive).
Take `Cn1c(=O)[nH]c(=O)c2c1nc(N1CCCCCC1)n2CC(=O)c1ccccc1`: the Potency was > 76.9 µM (inactive).
Turning to `O=C(NCc1cn2ccsc2n1)Nc1ccc(Cl)cc1`, the Potency is > 76.9 µM (inactive).
As for `Cc1ccc(C)n1-c1ccncc1`, the Potency was > 76.9 µM (inactive).
For `CCOC(=O)CSc1nnc(NC(=O)c2cccc(S(=O)(=O)N3CCCC3)c2)s1`, the Potency was > 76.9 µM (inactive).
Take `Cc1ccc(CNC(=O)CCCNC(=O)c2ccc(Cl)cc2)n1C`: the Potency is > 76.9 µM (inactive).
With `O=c1cc(Cn2nnc(-c3ccc(Cl)cc3)n2)nc2sccn12`, the Potency was > 76.9 µM (inactive).
The result for `CCc1c(C)nc(N)n2c(SCC(=O)N3CCN(c4ccccc4)CC3)nnc12` reads > 76.9 µM (inactive); that for `COc1ccc(N2CCN(CCNC(=O)CCN3C(=O)COc4ccccc43)CC2)cc1`, > 76.9 µM (inactive).
Regarding `COc1ccc2[nH]c(=O)c(CN(Cc3nnnn3CCc3ccccc3)CC3CCCO3)cc2c1` (stereo not drawn), the Potency was 35.8 µM (inactive).
Regarding `O=C(Cn1c(-c2ccc(Cl)cc2)noc1=O)N1CCN(c2ccccc2F)CC1`, the Potency was > 76.9 µM (inactive).
`Cc1cc(C)c2c(n1)nn1c(N3CCOCC3)cc(C)nc21`: the Potency was > 76.9 µM (inactive).
Consider `Cn1c(SCC(=O)Nc2cccc(NC(=O)c3cccs3)c2)nnc1-c1ccncc1`, for which the Potency was > 76.9 µM (inactive).
Take `Cc1ccc2nc(S(=O)(=O)O)[nH]c2c1`: the Potency is > 76.9 µM (inactive).
As to `CC(C)(C)NC(=O)Cn1nnc(-c2ccccc2Cl)n1`, the Potency was 15.2 µM (active).
With `O=S(=O)(NCc1ccccn1)c1ccc(Br)s1`, the Potency is > 76.9 µM (inactive).
Turning to `COc1ccc(-n2nnnc2SCC(=O)c2ccc(OC)c(OC)c2)cc1`, the Potency was > 76.9 µM (inactive).
With `Cc1cc(C)c2nc(N3CCCC3)c(C#N)cc2c1`, the Potency is > 76.9 µM (inactive).
The result for `CCCn1c(SCC(=O)Nc2c(C)cccc2C)nnc1C(C)C` reads > 76.9 µM (inactive); that for `COc1ccc(C2C(C(=O)Nc3ccccc3OC)=C(C)Nc3nnnn32)c(OC)c1` (stereo not drawn), > 76.9 µM (inactive).
Consider `O=C(Nc1cnccn1)c1cccnc1`, for which the Potency is > 76.9 µM (inactive).
With `CCOC(=O)c1c(C)[nH]c(C(=O)NCc2ccccc2OC)c1C`, the Potency was > 76.9 µM (inactive).
As for `O=C(CSc1nnc(-c2ccco2)n1CC1CCCO1)c1ccccc1` (stereo not drawn), the Potency is > 76.9 µM (inactive).
For `CCn1c(SCC(=O)Nc2cc(C)c(Cl)cc2OC)nnc1-c1ccco1` the value was > 76.9 µM (inactive).
Take `c1ccc(CCc2nc(-c3ccncc3)no2)cc1`: the Potency was > 76.9 µM (inactive).
Consider `CCC(c1nnnn1Cc1ccccc1)N(Cc1cc2cc(OC)ccc2[nH]c1=O)CC1CCCO1` (stereo not drawn), for which the Potency was > 76.9 µM (inactive).
In the case of `O=C(Cn1nnc(-c2ccccc2)n1)NCc1ccccc1`, the Potency is > 76.9 µM (inactive).
For `N#Cc1c(N)sc2c1CCN(C(=O)OCc1ccccc1)C2` the value was > 76.9 µM (inactive); for `CC1CCN(C(=O)Cn2cc(C(=O)c3ccco3)c3ccccc32)CC1`, 12.7 µM (active); for `CCCc1nnc(NC(=O)CN2C(=O)c3ccccc3S2(=O)=O)s1`, > 76.9 µM (inactive).
Turning to `O=C(Cn1c(=S)nc2ccccn21)N1CCc2ccccc2C1`, the Potency is > 76.9 µM (inactive).
Turning to `C=CCn1c(C(C)NC(=O)CC)nc2ccccc21` (stereo not drawn), the Potency was > 76.9 µM (inactive).
For the compound `COC(=O)c1ccc(C2NC(=O)NC(C)=C2C(=O)N(C)C)cc1` (stereo not drawn), the Potency is > 76.9 µM (inactive).
For `CCNC(=O)CN(c1ccc(C)cc1)S(=O)(=O)c1ccc(SC)cc1` the value was > 76.9 µM (inactive); for `O=C1N(Cc2ccc3c(c2)OCO3)c2ccccc2C1(O)c1c[nH]c2ccccc12` (stereo not drawn), > 76.9 µM (inactive); for `CC(NC(=O)c1cc(-c2ccccc2)on1)c1ccccc1` (stereo not drawn), > 76.9 µM (inactive).
For `CCN1C(=O)/C(=C\N2CCN(c3ccccc3)CC2)SC1=S`, the Potency is 70.4 µM (inactive).
In the case of `Cc1nc(SCC(=O)Nc2cc(C)on2)c2c(C)c(C)sc2n1`, the Potency is > 76.9 µM (inactive).
In the case of `O=C(CN1CCN(c2nc(-c3ccccc3)cs2)CC1)NCc1ccc2c(c1)OCO2`, the Potency was > 76.9 µM (inactive).
In the case of `CCCCC(=O)Nc1ccc(C(=O)NCCCn2ccnc2)cc1`, the Potency was 5.11 µM (active).
For `CCOc1ccc(NC(=O)Nc2cc(C)on2)cc1`, the Potency is > 76.9 µM (inactive).
`CCOC(=O)CCC(=O)OCC(=O)NC(C)C1CC2CCC1C2` (stereo not drawn): the Potency was > 76.9 µM (inactive).
Regarding `Cc1ccc(C(=O)CSc2nnc(Cn3nnc4ccccc43)n2C)cc1`, the Potency is > 76.9 µM (inactive).
In the case of `COc1ccc(Cl)cc1NC(=O)C1CC(=O)N(c2ccc(F)cc2)C1` (stereo not drawn), the Potency was > 76.9 µM (inactive).
Regarding `Cc1cc(C)nc(NC(=O)Nc2ccccc2C(F)(F)F)n1`, the Potency was > 76.9 µM (inactive).
For `CCc1ccccc1N(CC(=O)N1CCN(c2ccccc2F)CC1)S(C)(=O)=O`, the Potency was > 76.9 µM (inactive).
Take `CC1CCCCN1CC(=O)NCc1ccc2c(c1)OCO2` (stereo not drawn): the Potency was > 76.9 µM (inactive).
As to `CCOC(=O)CSc1nnc(CNc2nc(-c3ccccc3)cs2)n1C`, the Potency is > 76.9 µM (inactive).
Turning to `CS(=O)(=O)N(CC(=O)N1CCN(c2cccc(Cl)c2)CC1)c1ccccc1`, the Potency was > 76.9 µM (inactive).
In the case of `Cc1ccccc1OCC(=O)Nc1ccc(N2CCN(C(=O)C(C)C)CC2)c(Cl)c1`, the Potency was 2.17 µM (active).
Take `CC1(C)CC(=O)C=C(NCCCN2CCCC2=O)C1`: the Potency was > 76.9 µM (inactive).
As to `CCn1nnc(NC(=O)c2cc(Cl)c(OC)c(Cl)c2)n1`, the Potency was > 76.9 µM (inactive).
